Screening data deposited in PubChem by The Scripps Research Institute Molecular Screening Center.
MsrA act – bovine methionine sulfoxide reductase A activation; AID 602163; 0.3% of 360,000 active; purified bovine MsrA, absorbance read-out; activation, % at 10.6 µM; in the data active = activation above about 7.5%;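 also: 0% = vehicle and 100% = reference activator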
MsrA inhibitor – inhibitors of bovine MsrA; 0.75% of 360,000 active; AID 651718; inhibition, % at 15.5 µM; purified bovine MsrA, absorbance read-out; in the data active = inhibition above about 4.5%;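 also: 0% = vehicle wells with enzyme and 100% = reference inhibitor wells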
SMARCA2 activ – increases SMARCA2 function in MMTV reporter cells. MG213 cells, MMTV-luciferase reporter, dexamethasone, overnight. activation, % at 9.1 µM. 1% of 370,000 active; in the data active = activation above about 7.8%;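 also: 0% = vehicle wells and 100% = reference activator wells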
KLK7 zymogen act – proKLK7 (human) activation, primary screen; 0.9% of 370,000 active; purified proKLK7, EDANS-DABCYL substrate fluorescence; 100% is mature enzyme control, 0% vehicle; P49862; activation, % at 7 µM;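 active = activation above the mean of all tested compounds plus 3 SD, computed per campaign excluding outliers beyond control limits, cut at about 13% in these data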
Target sequence (P49862 whole entry, looked up): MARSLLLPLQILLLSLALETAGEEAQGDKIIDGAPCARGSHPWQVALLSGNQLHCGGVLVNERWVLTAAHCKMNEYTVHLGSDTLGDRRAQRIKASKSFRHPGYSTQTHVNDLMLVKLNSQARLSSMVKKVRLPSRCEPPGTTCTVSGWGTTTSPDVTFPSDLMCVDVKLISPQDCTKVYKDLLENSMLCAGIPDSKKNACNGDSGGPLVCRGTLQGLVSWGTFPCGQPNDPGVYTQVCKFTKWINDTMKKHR
SMARCA2 conf – SMARCA2 activation, confirmation screen | MG213 cells, MMTV-luciferase with dexamethasone, luminescence, overnight; MG213 cells expressing E1A, Rb sequestered; DMSO wells 0%, reference activator 100% | activation, % at 9.1 µM | shares compounds with SMARCA2 activ | 30% of 3,500 active;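 active = activation above its plate's cutoff, the mean activation of tested wells plus 3 SD, cut at about 7.9% in these data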
VP16 Luc act – counter-screen for SMARCA2 activators: GAL4-VP16 luciferase reporter activation. shares compounds with SMARCA2 activ. HEK293 GAL4-VP16 pG5luc reporter, luciferase luminescence; scaled: DMSO wells 0%, SAHA wells 100%. activation, % at 9.1 µM. 41% of 3,500 active. AID 686939;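 active = activation above the solvent-only control well mean plus 3 SD, averaged across control plates, cut at about 5.2% in these data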
The depositor's hits bear a star; / = not tested or not shown. Only some compounds are listed: those with a hit (about 2.8% of all), similar ones and a draw of the others.

SMILES	MsrA act	MsrA inhibitor	SMARCA2 activ	KLK7 zymogen act	SMARCA2 conf	VP16 Luc act
COc1ccc(CNC(=O)c2cc3c(=O)n4cccc(C)c4nc3n(CC3CCCO3)c2=N)cc1 (stereo not given)	-2	1	0	-1	/	/
O=C(Nc1ccc(Cl)c(Cl)c1)c1cccc2c1-c1ccccc1C2=O	/	/	1	0	/	/
N#Cc1cccc(NC(=O)OC2CC3CC2[C@H]2CCCCN2[C@H]3Cc2ccccc2)c1 (stereo not given in full)	/	/	-1	0	/	/
Clc1ccc(C=Cc2ccccn2)cc1	-6	0	19*	0	6	8.0*
CCN1CCN(Cc2ccc(NC(=O)c3cc(NC(=O)c4cncc(-c5cccs5)c4)cc(OC)c3)cc2C(F)(F)F)CC1	0	0	11*	0	5	1
COc1ccc(NC(=O)CSc2nnc(-c3ccncc3)n2C)cc1	0	0	-1	0	/	/
COc1ccc(NS(=O)(=O)c2cccc(C(=O)N/N=C/c3cn(-c4ccccc4)nc3-c3ccccc3)c2)cc1	-2	1	-4	0	/	/
CCOc1ccc(/C=N/Nc2ccccn2)cc1OC	-6	3	2	1	/	/
Cc1ccc(-c2cc(C(=O)NN=Cc3c4ccccc4cc4ccccc34)[nH]n2)cc1C	/	/	-5	-3	/	/
COc1ccc(CSc2nnc(SCc3ccccc3)s2)cc1	/	/	8.7*	0	1	2
CC1CCCCC1NC(=O)CN1c2cccc3cccc(c23)S1(=O)=O (stereo not given)	-2	0	-2	8	/	/
COC(=O)c1c(NC(=O)Cc2ccccc2)sc2c1CC(C)(C)NC2(C)C	0	0	12*	0	-1	1
Fc1cccc(-c2cc3nc4c(c(N5CCOCC5)n3n2)CCCC4)c1	-8	1	9.4*	0	5	0
Cc1nn(CCOc2ccccc2)c(=O)n1-c1c(F)cccc1F	-3	0	9.8*	0	3	8.0*
Cn1c(NCc2ccncc2)nc2cc(-c3ccsc3)sc2c1=O	-4	0	0	1	/	/
O=C(NCCN1CCC(n2c(=O)[nH]c3ccccc32)CC1)c1cccc(Cl)c1	-9	2	-3	0	/	/
COc1ccccc1OCCNC(=O)c1ccc(Br)cc1	-2	0	8.8*	0	3	4
CCCCCCCCN1CN2Cc3cc(F)ccc3C2CS1(=O)=O (stereo not given)	/	/	3	0	/	/
COc1ccc(-c2cc(=O)n(CCC#N)[nH]2)cc1	1	0	13*	-9	0	2
CN(C)CCNC(=O)c1cccc2nc3cccc(F)c3nc12	1	2	52*	5	194*	14*
Cn1c(=O)[nH]c(=O)c2c1nc(N1CCCCC1)n2CCSc1nc2ccccc2o1	-3	0	-1	0	/	/
COc1ccc(/C=C/C2=NN(Cc3ccccc3)C(=O)CC2)cc1	-5	3	-2	1	/	/
O=c1oc2c(CN3CCCCC3)c(O)ccc2cc1-c1nc2ccccc2[nH]1	0	0	-2	5	/	/
CC(C)(C)S(=O)N1Cc2cc(CO)cc(CCO)c2[C@H]1CCO (stereo not given in full)	-2	-1	-1	0	/	/
C[C@@H]1C[C@@H]2O[C@H]2CCCCC(=O)Cc2cc(O)cc(O)c2C(=O)O1	/	/	-9	0	/	/
SMILES	MsrA act	MsrA inhibitor	SMARCA2 activ	KLK7 zymogen act	SMARCA2 conf	VP16 Luc act
CC(=O)CCc1c(C)c2cccc(C)c2[nH]c1=O	-7	0	3	1	/	/
O=C(NCCCc1ccccc1)Nc1ccccc1	-3	0	13*	0	7	2
Cc1csc2c(=O)sc(NC(=O)c3ccc(F)cc3Cl)nc12	-7	1	11*	1	-6	0
O=c1c2cc(N3CCOCC3)ccc2[nH]c(=S)n1Cc1ccccc1Cl	0	-1	-1	-1	/	/
COc1ccc(CN2C[C@]3(C=C(C)Cn4c(=O)n(-c5ccccc5)c(=O)n43)N(C(=O)OCc3ccccc3)C2=NC(=O)c2ccccc2)c(OC)c1	/	/	8.6*	0	0	0
CC1(C)CC(=O)C/C(=N\NC(=O)Cc2ccccc2)C1	-5	0	10*	1	1	1
CCN(CC)CCCNC(=O)c1cc2c(Cl)nc3ccccc3c2s1	0	1	18*	1	23*	1
O=C1NC(=Nc2ccccc2)S/C1=C\c1cccnc1	-4	2	-5	0	/	/
CCCCNC(=O)C1c2ccccc2OCC(=O)N1Cc1cccnc1 (stereo not given)	-5	0	-3	0	/	/
O=C1Nc2ccccc2C12Nc1ccccc1-c1nc3ccccc3n12 (stereo not given)	-4	3	0	0	/	/
O=C(Oc1ccccc1/C=C\C(=O)c1cc2ccccc2o1)c1ccccc1	-2	1	8.7*	0	2	9.6*
CCc1nn(CC(=O)NCCCN2CCOCC2)c(=O)c2cc3sccc3n12	0	2	-2	0	/	/
Cc1ccc(NC(=O)c2ccc(OC(=O)C(C)Oc3ccc(Cl)cc3C)cc2)cc1 (stereo not given)	-3	1	11*	0	8.0*	1
CCOCCCNC(=O)c1cccc(OC2CCN(S(C)(=O)=O)CC2)c1	-4	0	8.3*	-1	8	10*
C[C@@H]1CN([C@@H](C)CO)C(=O)CCCn2cc(nn2)CO[C@H]1CN(C)C(=O)CCCN(C)C	0	-1	4	0	/	/
Cc1ccsc1-c1cc2nc(Nc3ccc(F)cc3)n(C)c(=O)c2s1	-5	3	0	-8	/	/
Cc1ccc(Nc2nnc(-c3ccccc3N)o2)cc1C	-6	1	12*	-16	4	8.5*
CC1CCc2c(sc(/N=C/c3ccco3)c2C(N)=O)C1 (stereo not given)	-5	0	8.8*	0	7	6.2*
O=C(O)c1cc(S(=O)(=O)N2CCN(S(=O)(=O)c3ccc4ccccc4c3)CC2)ccc1Br	-1	1	-4	0	/	/
Cc1ccc(-n2c(SCC(=O)Nc3cccc4ccccc34)nnc2-c2cnccn2)cc1	/	/	-6	0	/	/
CS/C(=N\NC(N)=O)c1ccccc1	0	0	-3	1	/	/
CCOC(=O)c1cc2ccc(OC)c(OC)c2c(=O)s1	-1	0	-1	0	/	/
Cc1ccc(Cc2cnc(NC(=O)C3CCCO3)s2)cc1 (stereo not given)	-3	-1	8.8*	0	10*	7.9*
Cc1ccc(C(=O)Nc2ccc(NC(=O)c3cccs3)cc2)cc1[N+](=O)[O-]	-1	0	9.0*	-1	4	1
Cc1ccc(C(=O)NCCc2ccccc2)cc1	-2	/	/	/	/	/
CCN(CC)CCn1c(NCc2nc3ccccc3n2Cc2ccccc2)nc2ccccc21	1	0	9.0*	1	4	5.5*
O=C(NCc1cccnc1)c1cccs1	-3	0	9.5*	1	2	0
